# Source: PubChem BioAssay (NCI)
# About 79,000 compounds went through this panel and 15% of them were active in at least one assay; those are over-represented in the sample as a whole. Values without a mark were called inactive. Activity calls are given as the source filed them. Cut-off read from the data, not from the text of the source: active = growth inhibition above about 70%; inactive = the rest.
# Experiments:
# [1] = NCI Yeast Anticancer Drug Screen. Data for the rad50 strain (AID 155);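 note: 0% = growth of vehicle-only cultures of the same strain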; details: S. cerevisiae rad50 strain growth inhibition, hits give high values
# Procedure, shortened: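 Genetically altered yeast (DNA repair pathway); compound treatment; growth inhibition vs vehicle ctrl.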
# [2] = NCI Yeast Anticancer Drug Screen. Data for the mec2-1 strain (AID 157); details: S. cerevisiae mec2-1 strain, hits give high values
# Procedure, shortened: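 Using mec2-1 yeast: add compound, measure growth, express inhibition versus vehicle-treated cultures.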
# [3] = NCI Yeast Anticancer Drug Screen. Data for the sgs1 mgt1 strain (AID 161);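 note: 0% = growth of cultures given vehicle only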; details: S. cerevisiae sgs1 mgt1 strain, hits give high values
# Procedure, shortened: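 Yeast cells carrying a defined DNA-repair defect were exposed to test compounds. Growth inhibition was measured relative to vehicle-treated controls.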
# [4] = NCI Yeast Anticancer Drug Screen. Data for the cln2 rad14 strain (AID 165);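 note: 0% = growth equal to vehicle treated cultures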; details: S. cerevisiae cln2 rad14 strain, hits give high values
# Procedure, shortened: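 Yeast strain cln2 rad14, bearing defects in cell cycle control and DNA repair, serves as the test system; values reflect growth inhibition compared with vehicle.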
# [5] = NCI Yeast Anticancer Drug Screen. Data for the bub3 strain (AID 167); details: S. cerevisiae bub3 mutant strain, hits give high values
# Procedure, shortened: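 Yeast carrying a defined mutation is treated with each compound, and growth is compared with that of vehicle-exposed cells to give inhibition.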
# [6] = NCI Yeast Anticancer Drug Screen. Data for the mlh1 rad18 strain (AID 175); details: S. cerevisiae mlh1 rad18 strain growth inhibition, hits give high values
# Procedure, shortened: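 Steps: expose repair-defective yeast to compound; measure growth; express inhibition against vehicle-treated controls.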
# [7] = at 5.0 µM (retest, dose inferred, filed as 0.5)
# [8] = at 50.0 µM (retest, dose inferred, filed as 5.0)
SMILES,"growth inhibition [1, 7] [%]","growth inhibition [1, 8]",growth inhibition ([1]; at 50.0 µM),"growth inhibition [2, 7] [%]","growth inhibition [2, 8]",growth inhibition ([2]; at 50.0 µM),"growth inhibition [3, 7] [%]","growth inhibition [3, 8]",growth inhibition ([3]; at 50.0 µM),"growth inhibition [4, 7] [%]","growth inhibition [4, 8]",growth inhibition ([4]; at 50.0 µM),"growth inhibition [5, 7] [%]","growth inhibition [5, 8]",growth inhibition ([5]; at 50.0 µM),"growth inhibition [6, 7] [%]","growth inhibition [6, 8]",growth inhibition ([6]; at 50.0 µM)
C[C@]12CC[C@@H]3c4ccc(O)cc4CC[C@H]3[C@@H]1CC[C@@H]2NCCCCCCO,21,25%,14.6%,18,19%,48.6%,18,38%,34.4%,26,31%,-13.2%,15,34%,-6.1%,21,37%,-3.2%
CC(C)n1nnc2c3ccccc3c3ccccc3c21,3,11%,-7.5%,5,-1%,4.1%,-2,6%,11.8%,15,19%,-1.25%,14,12%,5.9%,-10,15%,0%
Nc1nc(-c2ccc3c(c2)Sc2ccccc2O3)cs1,18,99% (active),67.6%,39,100% (active),65.3%,57,99% (active),91.3% (active),7,99% (active),78.1% (active),11,99% (active),86.7% (active),57,99% (active),93.7% (active)
COc1ccc(C2c3cc4c(cc3OC(O)C2C)OCO4)cc1 (configuration not stated),-3,69%,96.8% (active),-6,49%,93.5% (active),-2,78% (active),98.3% (active),-2,42%,95.3% (active),-2,67%,97% (active),-1,74% (active),97.5% (active)
Oc1c(Cl)cc(CN(Cc2cc(Cl)c(O)c(Cl)c2)C2CCCCC2)cc1Cl,10,87% (active),97.8% (active),1,88% (active),98.9% (active),2,88% (active),97.6% (active),-17,51%,98.2% (active),-9,88% (active),97.6% (active),-12,95% (active),98% (active)
CC(=O)N1CCCC2=C1CCCCCCCCCC2,-7,4%,49.4%,-6,-5%,27.9%,-3,1%,70.6% (active),3,-9%,22.9%,-12,-21%,29.2%,-6,-2%,13.8%
CC(C)=NOCCOC(=O)C(c1ccccc1)c1ccccc1,-4,3%,80.7% (active),-5,2%,75% (active),-8,-2%,92% (active),0,18%,39.6%,7,25%,96.6% (active),-6,0%,89% (active)
O=C(O)Cc1cc(I)c(Oc2ccc(O)c(I)c2)c(I)c1,-6,92% (active),89.8% (active),0,98% (active),92.2% (active),7,93% (active),91% (active),29,97% (active),89.3% (active),22,98% (active),91.7% (active),20,97% (active),89.7% (active)
O=C1CC(c2ccccc2Cl)C(c2ccccc2Cl)C1 (configuration not stated),-2,97% (active),97.5% (active),-6,98% (active),96% (active),-7,96% (active),96.7% (active),-2,97% (active),95.5% (active),0,97% (active),97.2% (active),-2,96% (active),97.2% (active)
